From PubChem
Dicer inh – blocks human Dicer maturation of pre-miR-21 | z-score at 25 µM | AID 1347074 | cat-ELCCA pre-miR-21 Dicer processing, chemiluminescence; hits give high values | 6% of 47,000 active; in the data active means z-score above about 3, passing the limit was not always enough;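 further: higher signal means more uncleaved substrate so more Dicer inhibition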
Large screens that a line does not name were inactive. The entries come from a sample that favours hits as a whole.

COC(=O)c1sccc1NNC(=O)/C(C)=C/C(=O)O	none
Cn1c(=O)c2c(nc(NCCO)n2CC(O)COc2ccccc2)n(C)c1=O (centres undefined)	none
CN(C)c1ccc(NS(=O)(=O)c2ccc(-c3csnn3)cc2)cc1	Dicer inh 7
CCCCc1ccc(N2CC(C(=O)Nc3sc4c(c3C#N)CCCC4)CC2=O)cc1 (centres undefined)	none
COC(=O)c1ccccc1N1CC(C(=O)O)CC1=O (centres undefined)	none
S=c1c2ccccc2oc2ccccc12	none
CN(NC(=O)c1ccc(Cl)cc1)c1ncc(Cl)cc1C(F)(F)F	none
Nc1cc(=O)[nH]c2nnc(SCc3cccc(Oc4ccccc4)c3)n12	none
COc1c(C[C@H](NC(C)=O)C(=O)O)cccc1OCC1CCCC1	none
Cc1ccc(C)n1-c1cc([N+](=O)[O-])ccc1-n1ccnc1	none
Cc1occc1-c1nnc(SCC(=O)O)o1	Dicer inh 3.36
CCCCC(C(N)=O)C1=NC(C)(C)Cc2ccccc21 (centres undefined)	none
O=C(O)CC(Sc1nc2sc3c(c2c(=O)[nH]1)CCCC3)C(=O)O (centres undefined)	none
CCc1c(O)c2ccccc2n(C)c1=O	none
O=S(=O)(Cc1noc(-c2ccc(F)cc2Cl)n1)c1ccsc1	none
CC1=C(C(=O)OCC(C)C)C(c2ccc(F)cc2)C2=C(CC(c3cccs3)CC2=O)N1 (centres undefined)	none
Cn1c(SCc2n[nH]c(=S)n2Cc2ccccc2)nnc1-c1ccccc1	none
N#C/C(=N\OS(=O)(=O)c1ccc(Cl)cc1)S(=O)(=O)c1cccs1	none
CCOc1ccc(-c2c[n+]3c(n2Cc2ccccc2)SCCC3)cc1	none
Cc1onc(-c2ccccc2Cl)c1NC(=O)Nc1cccc(Cl)c1Cl	none
CCC(C)Nc1nc2c(c(=O)n(C)c(=O)n2C)n1CC(O)COc1ccccc1 (centres undefined)	none
CC1CN(Cc2c(O)ccc3c2oc(=O)c2ccccc23)CC(C)O1 (centres undefined)	Dicer inh 3.09
C/C(=N\NC1=NCCN1)c1ccc(C)cc1	none
CCOC(=O)c1sc(/S(C)=N/C(=O)Nc2ccc(Cl)cc2)c2c1CCC=C2 (centres undefined)	none
COc1ccc(-c2nnc(SCc3ccc(Br)cc3)o2)c(OC)c1	none
COc1cc(N)c(Cl)cc1C(=O)OCCN1CCCCC1	none
Cn1c(SCC(=O)c2c[nH]c3ccccc23)nnc1-c1cccs1	none
O=C1C2CCCCC2C(=O)N1CC(=O)N1c2ccccc2CCc2ccccc21 (centres undefined)	none
COc1cccc(CN2CCN(Cc3cc(Br)ccc3O)CC2)c1OC	Dicer inh 3.8
O=C1CC(c2ccc(Cl)cc2)c2cc3c(cc2N1)OCO3 (centres undefined)	Dicer inh 3.6
O=C(O)c1ccccc1S(=O)(=O)c1ccccc1C(=O)O	none
O=C(CSc1n[nH]c(-c2ccco2)n1)c1ccc(O)cc1O	Dicer inh 10
CCOC(=O)c1cnn2c1NC(c1ccc(Cl)cc1)CC2C(F)(F)F (centres undefined)	none
CNS(=O)(=O)c1ccc2c(c1)Cc1cc(S(=O)(=O)NC)ccc1-2	none
CN(C)CC1(C(OC(=O)c2ccc([N+](=O)[O-])cc2)c2cccc(F)c2)CCCCC1 (centres undefined)	none
NC(=O)C1CCN(C(=O)CN(CC(=O)N2CCC(C(N)=O)CC2)Cc2ccco2)CC1	none
COC(=O)c1ccc(C)c2c1C1C=CCC1[C@@H](c1ccc(C(=O)O)cc1)N2 (some centres undefined)	none
CSc1nc2cc(C)nn2c(-c2ccc(C(C)(C)C)cc2)c1C#N	none
COc1ccc(C2C3C(=O)N(c4ccccc4)C(=O)C3ON2c2ccccc2)cc1 (centres undefined)	none
CC1CCN(Cc2c(O)ccc3c2oc(=O)c2ccccc23)CC1	Dicer inh 3.46
CCOC(=O)C(NC(=O)c1cccc(Cl)c1)(Nc1cccc(C(F)(F)F)c1)C(F)(F)F (centres undefined)	none
Cc1cc(C)c2c(N)c(C(=O)NCc3ccco3)sc2n1	none
O=C(Nc1ccccc1SCCS(=O)(=O)c1ccc(Cl)cc1)c1cccs1	none
CN(C)c1ccc(NC(=O)c2cccs2)cc1	Dicer inh 3.2
O=S(=O)(Nc1ccc(Oc2ccc(NS(=O)(=O)c3cccs3)cc2)cc1)c1cccs1	Dicer inh 3.6
CC(=O)n1nc(C)c(Sc2nnnn2-c2ccccc2)c1C	none
CNC(=S)NNC(=O)c1ccc(Cl)cc1Cl	none
O=C(CCSc1nc(-c2ccc3c(c2)OCO3)cc(C(F)(F)F)n1)N1CCOCC1	none
Cc1ccc(C2CC(C(F)(F)F)n3ncc(C(=O)N(C)C4CCCCC4)c3N2)cc1 (centres undefined)	none
COc1cccc(C2Nc3c(C)cc(C)cc3-c3cc(C)nn32)c1OC (centres undefined)	Dicer inh 4.9
O=C(O)c1coc2c1/C(=N/Nc1c(Cl)cc(Cl)cc1Cl)CCC2	Dicer inh 3.8
O=C1CSC(=Nc2cc(Cl)cc(Cl)c2)N1c1cc(Cl)cc(Cl)c1	none
COc1cc2c(cc1OC)C(C)N(C(=O)CC(C)(C)CC(=O)O)CC2 (centres undefined)	none
COc1ccc(-c2csc(Nc3ncccn3)n2)cc1OC	none
CCCN1C(=O)C(O)(CC(=O)c2c(C)coc2C)c2ccccc21 (centres undefined)	none
OCCN1CCN(c2ncc(Cl)cc2C(F)(F)F)CC1	none
CN(C)CCC(=O)c1ccc(C(C)(C)C)cc1	none
O=C1CSC(c2cn(-c3ccccc3)nc2-c2ccccc2)N1CCO (centres undefined)	none
O=C(Nc1ncc2c(n1)CC(c1ccccc1)CC2=O)c1ccc(-c2ccccc2)cc1 (centres undefined)	none
O=S(=O)(Nc1n[nH]c2cccc(Cl)c12)c1ccc(Cl)cc1	none
CCOC(CN(c1ccc(F)cc1)S(=O)(=O)c1ccc(F)cc1F)OCC	none
